About 83,000 compounds went through this panel and 20% of them were active in at least one assay; those are over-represented in the sample as a whole.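 48-hour exposure, single concentration, 96-well plates; percent growth endpoint where 0 means no net growth. Active: below 10.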 A number with no mark means an inactive call. The source made the active and inactive calls.
What was measured:
Experiment in all cases: NCI-60 one-dose screen, 48 h (100 = growth as untreated, 0 = no growth, -100 = all killed)
Conditions in all cases: 10 µM unless noted
[1] = tested on: SK-MEL-2 melanoma
[2] = tested on: EKVX NSCLC
[3] = tested on: SN12C renal
[4] = tested on: UO-31 renal
[5] = tested on: TK-10 renal
[6] = tested on: ACHN renal
[7] = tested on: CAKI-1 renal
[8] = tested on: A498 renal
[9] = tested on: CCRF-CEM leukemia
[10] = tested on: MOLT-4 leukemia

Compound	growth [1]	growth [2]	growth [3]	growth [4]	growth [5]	growth [6]	growth [7]	growth [8]	growth [9]	growth [10]
Cn1cc(-c2nonc2-c2cn(C)c3ccc(Br)cc23)c2ccccc21	33.5%	48.6%	37.1%	32.3%	60.7%	33.5%	25.8%	-5.37% (active)	15.5%	27.2%
COC(=O)c1nc(-c2ccc(C)cc2)oc1S(=O)(=O)c1ccc(Cl)cc1	102%	108%	83.6%	75.1%	93.5%	80.4%	95%	113%	-15.8% (active)	-21% (active)
CC(=O)c1nn(-c2ccccc2)/c(=N/N=Cc2cn(-c3ccccc3)nc2-c2cc3ccccc3oc2=O)s1	103%	97.2%	105%	84%	103%	101%	88.5%	120%	101%	95.9%
CSc1nnc(-c2cc3c([nH]c4ccccc43)c(-c3cccc(O)c3)n2)n1-c1ccc(C)cc1	-13.6% (active)	70.4%	62.7%	41.5%	35.5%	32.3%	48.3%	30.6%	12.2%	17.4%
COc1cc(-c2nn(-c3cccc(NC(=O)CCN4CCN(C)CC4)c3)cc2-c2ccncc2)ccc1Cl	2.29% (active)	47.1%	33.3%	41.5%	39.2%	51.7%	38.7%	14.1%	9.08% (active)	12.7%
Nc1ccc(/C=N/Nc2ccnc3c(N)cccc23)c2cccnc12	87.9%	32.2%	71.1%	-58.8% (active)	-43.1% (active)	-87.7% (active)	31.9%	77%	-25.6% (active)	-37.5% (active)
Cn1cc(-c2csc(-c3c[nH]c4ccc(F)cc34)n2)c2cnccc21	-66.4% (active)	-28.4% (active)	-48.5% (active)	-75.3% (active)	-28% (active)	-54% (active)	-57.8% (active)	74.8%	-32.3% (active)	-34.7% (active)
C=CCNC(=O)Cc1c(-c2ccc(OC)cc2)oc2c(OC)c3c(c(OC)c12)OCO3	108%	107%	94.6%	80.8%	110%	104%	87.8%	55%	94.1%	99.7%
Cc1c(C(C)(C)O)cn2ncnc(Oc3ccc(NC(=O)Nc4ccc(Cl)c(C(F)(F)F)c4)cc3)c12	75.9%	30.8%	44.3%	50.9%	45.9%	21%	29.2%	11.6%	34.1%	18.2%
COc1ccc(C/C(C)=C(/c2ccc(OCCN3CCCCCC3)cc2)c2ccc(OC(=O)c3ccccc3)cc2)cc1	97.4%	93%	97.4%	88.4%	97.2%	99.6%	104%	120%	93%	77%
N#C/C(=N\Nc1ccc(Cl)cc1)C(=O)Nc1cc(-c2ccccc2)nn1-c1ccccc1	10.5%	24.4%	0.137% (active)	47.1%	28.6%	33.9%	21.5%	3.5% (active)	15.3%	26.1%
COc1cc(-c2[nH]ncc2Nc2ccc(Cl)cc2)cc(OC)c1OC	112%	45.4%	89.9%	42.9%	67.8%	78.9%	-14.8% (active)	68.9%	54.9%	50.9%

From PubChem BioAssay (NCI)
